Screening results deposited in PubChem BioAssay by National Center for Advancing Translational Sciences (NCATS).
KinaseGlo FLuc – blocks Kinase-Glo luciferase, a counter-screen artifact | Q27757 | Kinase-Glo luciferase, ATP luminescence, 8 min | Potency, µM (titrated, usually from 38.3 µM), usual class: inhibitors | 0.28% of 200,000 active | AID 1379; note: nearly all actives have a fitted effect of over 60% in size
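Inhibition of Kinase-Glo luciferase light generation was assessed at 10 uM ATP in pH 7.2 imidazole buffer, with luminescence measured after eight minutes at ambient temperature.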
Rab9 prom act – activates the Rab9 promoter | AID 485297 | Potency, µM (series often up to 9.22 µM), most hits filed as activators | 2.8% of 320,000 active | Huh7 Rab9 promoter-luciferase reporter, luminescence, 24 h; note: nearly all actives have a fitted effect of over 60% in size
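Cell-based reporter: Huh7 stable for Rab9 promoter-driven luciferase, plated in reduced-serum medium with 10% FBS at 1500 cells/well, compound-treated 24 h at 37 °C, luminescence read after 10 min reagent.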
ELG1 genotox – induces genotoxicity in HEK293T cells with luciferase-tagged ELG1. HEK293T ELG1-luciferase reporter, luminescence, 16 h. Potency, µM (top dose mostly 46 µM), usual class: activators. 1.3% of 330,000 active; note: nearly all actives have a fitted effect of over 60% in size
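DMSO vehicle served as control against compound-treated ELG1-luciferase HEK293T cells; exposure lasted 16 hr at 37 °C and 5% CO2, followed by ONE-Glo luminescence detection after 30 min.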
NPC1 promoter act – activators of NPC1 promoter | Huh7 NPC1 promoter luciferase reporter, 24 h | Potency, µM (series often up to 9.22 µM), most hits filed as activators | 2.4% of 320,000 active | AID 485313; note: nearly all actives have a fitted effect of over 60% in size
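NPC1 promoter–luciferase Huh7 cells; 24 h compound; luminescence.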
FLuc modulator – inhibits or activates purified firefly luciferase, miR-21 counter-screen; purified FLuc, Km substrates, luminescence inhibition; AID 588342; P08659; 6.9% of 360,000 active; Potency, µM (highest dose often 57.5 µM), most hits filed as inhibitors; note: nearly all actives have a fitted effect of over 55% in size
Target sequence (P08659 whole entry, looked up): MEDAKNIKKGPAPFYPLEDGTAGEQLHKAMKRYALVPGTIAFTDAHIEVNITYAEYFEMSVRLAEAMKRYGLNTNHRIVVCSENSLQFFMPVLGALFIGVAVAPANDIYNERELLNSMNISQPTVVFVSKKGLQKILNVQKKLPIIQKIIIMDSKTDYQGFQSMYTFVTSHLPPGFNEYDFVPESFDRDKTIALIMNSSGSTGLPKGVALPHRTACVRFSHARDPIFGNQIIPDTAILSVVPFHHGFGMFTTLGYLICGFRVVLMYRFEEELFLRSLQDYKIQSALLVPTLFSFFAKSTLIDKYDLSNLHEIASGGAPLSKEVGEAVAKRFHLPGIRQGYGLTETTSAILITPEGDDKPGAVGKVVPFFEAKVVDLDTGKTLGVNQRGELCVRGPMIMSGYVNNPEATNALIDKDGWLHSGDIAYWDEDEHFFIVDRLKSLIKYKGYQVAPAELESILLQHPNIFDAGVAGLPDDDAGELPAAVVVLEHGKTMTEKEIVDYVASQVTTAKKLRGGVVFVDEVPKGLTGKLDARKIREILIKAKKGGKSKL
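Purified P. pyralis luciferase (10nM final) with 10uM D-luciferin and 10uM ATP (Km levels) in 50mM Tris acetate pH 7.5, 10mM Mg acetate, 0.01% Tween-20, 0.05% BSA; qHTS 6-point titration, ~60 µM downward; luminescence read.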
SMN2 splice up – increases expression of the SMN2 splice variant; HEK293 SMN2-luciferase splicing reporter, luminescence, 30-36 h; Potency, µM (titrated, usually from 46.1 µM), actives largely listed as activators; 2.8% of 210,000 active; AID 1458; note: nearly all actives have a fitted effect of over 55% in size
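HEK293 cells carry an SMN2 minigene-luciferase reporter in which exon 7 inclusion puts luciferase in frame. Cells were seeded at 2000 cells/well, attached for 10-12 hours, then exposed to compounds for 30-36 hours at 37C before ONE-Glo luminescence.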
Hits are given with their value; . = inactive; ? = inconclusive; / = not tested or not shown; [ ] = dose if it differs, or a comment. Shown are actives, neighbours in structure and some others; about 7.5% of the full set was active somewhere. Calls come from the whole dose curve; as a rule, active = well fitted curve in the direction sought with a large enough effect; inconclusive = small, poorly fitted or top-dose-only effect, or another doubt; inactive = no such curve, though single readings can be large; an effect the other way counts as inactive or inconclusive.

SMILES	KinaseGlo FLuc	Rab9 prom act	ELG1 genotox	NPC1 promoter act	FLuc modulator	SMN2 splice up
Cc1oc(-c2ccc(C(=O)NCCN(C)C)cc2)nc1CS(=O)(=O)c1ccccc1	/	/	/	/	.	/
O=C(O)C1=C/C(=C(/c2ccccc2)c2cc(C(=O)O)c(O)c3ccccc23)c2ccccc2C1=O	.[7.66 µM]	/	/	/	/	.[9.22 µM]
O=[N+]([O-])c1ccc(Cl)c(S(=O)(=O)Nc2cccc(-c3ccc(N4CCCC4)nn3)c2)c1	/	.	.	.	15µM	/
COc1ccc(C2=C(C)C(N3CCC(C(=O)Nc4ccccc4F)CC3)=NS2(=O)=O)cc1	/	/	/	/	.	/
C=CCn1c(/N=C/c2ccc3c(c2)OCO3)nc2ccccc21	.	.	.	.	6.7µM	.
O=c1c(Br)c(Br)cnn1-c1ccccc1	.	.	.	.	.	.
CCOc1c2ccc(C(=O)NCc3ccc(C)cc3)cc2nn1CC	.	.	.	.	.	13µM
CCc1ccc2oc(-c3cc(N)ccc3Cl)nc2c1	.	2.51µM	2.06µM	3.98µM	0.239µM	?
CN=CC1=C(O)c2ccccc2C1=O	.	.	.	.	.	.
COc1ccc(C(=O)OCC(=O)Nc2sccc2C(N)=O)cc1[N+](=O)[O-]	/	.	.	.	.	/
Cc1ccccc1CN1C(=O)c2ccccc2Sc2ccc(C(=O)NC3CCCCC3)cc21	/	/	/	/	.	/
O=C(O)[C@@H]1[C@@H]2C[C@H]([C@@H](Br)[C@H]2N2C(=O)CCC2=O)[C@@H]1C(=O)O	.[7.66 µM]	/	/	/	/	.[9.22 µM]
O=C(NCC1CCCO1)c1cccc2ccccc12 (stereo not drawn)	/	.	.	.	.	/
Clc1cccc(/C=N/Nc2nc(Cl)nc3ccccc23)c1	.	4µM	?	2.8µM	4.8µM	22µM
CCOc1ccc(-c2cc(C(=O)NCCCN3CCCC3)c3ccccc3n2)cc1	/	.	.	.	12µM	/
Cc1nc(N2CCOCC2)c2cc(-c3ccccc3)sc2n1	.	.	.	.	21.3µM	.
COc1cccc(-c2c(C#N)c(N)nc3c2c(=O)nc2sccn23)c1	.	.	.	.	.	.
CN(c1ccccc1)c1nc(N)c([N+](=O)[O-])c(NCCO)n1	/	.	.	.	.	/
O=C(CCCOc1ccccc1)N1CCN(c2ccccc2)CC1	.	2.8µM	9.2µM	3.5µM	9.5µM	?
COc1ccc(C2CC(c3c(O)cc(C)oc3=O)=NCCS2)c(OC)c1 (stereo not drawn)	.	.	10µM	?	11µM	?
CCn1c(=O)n(-c2cccc(Cl)c2)c(=O)c2sc3ccccc3c21	/	/	/	/	.	.
Cc1nc(-c2ccc(S(=O)(=O)NCc3ccc(OC(C)C)cc3)cc2)co1	/	/	/	/	.	/
COc1ccc2cc3cc(C(=O)N(C)C4CCCCC4)oc3nc2c1	/	2.2µM	?	2.2µM	7.6µM	/
CCCCN(c1ccccc1)S(=O)(=O)c1cccc2cccnc12	/	.	.	.	.	/
COc1c(C)cccc1C(=O)Nc1ccc(CN2CCOCC2)cc1	.	2.5µM	?	3.2µM	17µM	16µM
SMILES	KinaseGlo FLuc	Rab9 prom act	ELG1 genotox	NPC1 promoter act	FLuc modulator	SMN2 splice up
CC(=O)N1CCc2c(sc3c2c(=O)n(-c2ccccc2)c(=O)n3CC(=O)c2ccc(F)cc2)C1	/	/	/	/	.	.
O=C(Nc1ccccc1C(F)(F)F)c1cc2ccccn2n1	/	/	/	/	1.9µM	/
CCc1ccc(-n2nc(CO)c(C(=O)NCCc3ccccc3)n2)cc1	/	/	/	/	.	.
O=C(Nc1ccc(Cl)c(Cl)c1)c1ccncc1	.	.	.	.	?	.
COc1ccc(N=Nc2cc(C)ccc2O)cc1	/	0.4µM	3.7µM	1.1µM	0.48µM	/
COC(=O)c1ccc(C(NC(=O)OCc2ccccc2)/C(C)=C/[C@@H](C)C(=O)N2CCN(C)CC2)cc1 (stereo partly drawn)	.	/	/	/	/	.
CCc1ccc(/C=C2\SC(=S)N(CCC(=O)Nc3cc(C)on3)C2=O)cc1	/	.	.	.	16.9µM	/
Cc1ccc(NS(=O)(=O)c2c(C)[nH]c(C)c2C(=O)N2CCCCC2)cc1F	/	.	.	.	.	/
Cc1ccccc1C(=O)Nc1cccc(C(=O)N/N=C/c2ccc3c(c2)OCO3)c1	/	?	.	.	3µM	/
Clc1ccc(CCNc2ncnc3c2c(-c2ccccc2)cn3-c2ccccc2)cc1	/	/	/	/	.	/
COc1ccc(/C=N/Nc2nc3ccccc3c(=O)n2-c2ccccc2)cc1OC	.	?	.	.	1.9µM	.[1.84 µM]
c1ccc(CSc2ncn(-c3ccccc3)n2)cc1	.	2.24µM	4.11µM	3.16µM	4.78µM	14.1µM
Cc1ccc(S(=O)(=O)c2nc(-c3cccc(C)c3)oc2N2CCN(c3ccccc3)CC2)cc1	/	/	/	/	.	.
COc1cc(NC(=O)CCn2nc(C)c(S(=O)(=O)N3CCCCC3)c2C)cc(OC)c1OC	/	/	/	/	.	/
NC(=O)c1ccccc1NC(=O)/C=C/C(=O)O	.	.	.	.	.	.
NC(=O)COC(=O)c1sc2ccccc2c1Cl	.	.	.	.	?	.
COc1ccc(NC(C)=O)cc1S(=O)(=O)Nc1ccccc1C(=O)NCCc1ccccc1	/	2µM	?	2.24µM	16.9µM	/
COc1ccc(CNC(=O)c2cn(-c3cccc(OC)c3)c(=O)c3ccccc23)cc1	/	/	/	/	.	/
Cc1cccc2c1-c1sc(C(=O)Nc3ccccc3N3CCN(C)CC3)cc1CO2	/	.	.	.	.	/
Fc1cccc(Cl)c1/C=C/c1cnc2ccccc2n1	/	3.98µM	0.517µM	?	0.135µM	/
CC(C)Oc1ccc(C2CC(=O)N(c3ccc(C(=O)O)cc3)C2=O)cc1 (stereo not drawn)	.	.	.	.	.	/
CC(C)NC(=O)c1sc(=S)n2c1[nH]c(=O)c1ccc(C(=O)NCCc3ccc(Cl)cc3)cc12	/	.	.	.	?	/
CCc1ccc(/C=C2\SC(=S)N(CCC(=O)N3CCN(C)CC3)C2=O)cc1	.	.	.	.	2.69µM	.
Cc1oc(C(C)(C)C)cc1C(=O)Nc1cccc(C(=O)O)c1	.	3.2µM	?	0.71µM	12µM	?
O=C(COc1ccccc1)NCCc1csc(-c2cccc(F)c2)n1	/	/	/	/	.	/
SMILES	KinaseGlo FLuc	Rab9 prom act	ELG1 genotox	NPC1 promoter act	FLuc modulator	SMN2 splice up
COc1ccccc1OCc1cc(C(=O)N2CCN(C)C(c3ccccc3)C2)no1 (stereo not drawn)	/	2µM	?	4µM	9.5µM	/
CC(=O)Nc1cc2nn(-c3ccccc3)nc2cc1Cl	.	0.501µM	1.3µM	0.562µM	1.51µM	11.2µM
Cc1ccc2c(c1)c1ncnc(N3CCOCC3)c1n2C	.	.	.	.	15µM	.
COc1nc(N)nc(NC23CC4CC(CC(C4)C2)C3)n1	.	.	?	.	5.36µM	.
Cc1ccc(C(=O)Nc2ccc(CN3CCS(=O)(=O)CC3)cc2)cc1C	/	?	.	?	19µM	/
CCC(=O)C1=C(c2cccc([N+](=O)[O-])c2)N(C(=O)CC)n2c(nnc2-c2ccccc2)S1	/	/	/	/	.	/
Cn1c(N)c(C(=O)CSc2nnc(NC3CCCCC3)s2)c(=O)n(C)c1=O	/	.	.	.	.	/
COc1cc(/C=N/NC(=O)CCC(=O)Nc2ccc(C)cc2)ccc1O	.	.	.	.	.	.
COc1ccc(N2CC(C(=O)Nc3nc4ccc(S(C)(=O)=O)cc4s3)CC2=O)cc1 (stereo not drawn)	/	.	.	.	.	/
CC(C)(C)c1ccc(-c2cc(C(=O)NNC(=O)Nc3ccccc3)c3ccccc3n2)cc1	.	.	?	?	0.48µM	14µM
C=CCn1c2ccccc2n2nc(C)c(=O)nc12	.	.	.	.	.	.
COc1cc(/C=C/c2cc(C(=O)O)c3ccccc3n2)ccc1OC(F)F	/	3.2µM	.	3.2µM	0.43µM	/
